Columns and labels:
Assay in all cases: DAPPL (digital affinity profiling via proximity ligation, sequencing); 10 mM Tris-HCl pH 7.5, 50 mM NaCl, 1 mM DTT, 4% glycerol, room temperature, 30 min; GST-TFs on glutathione beads, 16-mer random dsDNA library, 0.1% formaldehyde crosslink after washing; high values mean tight binding
FLI1 = biological target: T1, FLI1 (Homo sapiens, UniProt Q01543 1-452); conditions: protein: recombinant; tags: N-terminal GST; dsDNA, one strand shown
T1 sequence: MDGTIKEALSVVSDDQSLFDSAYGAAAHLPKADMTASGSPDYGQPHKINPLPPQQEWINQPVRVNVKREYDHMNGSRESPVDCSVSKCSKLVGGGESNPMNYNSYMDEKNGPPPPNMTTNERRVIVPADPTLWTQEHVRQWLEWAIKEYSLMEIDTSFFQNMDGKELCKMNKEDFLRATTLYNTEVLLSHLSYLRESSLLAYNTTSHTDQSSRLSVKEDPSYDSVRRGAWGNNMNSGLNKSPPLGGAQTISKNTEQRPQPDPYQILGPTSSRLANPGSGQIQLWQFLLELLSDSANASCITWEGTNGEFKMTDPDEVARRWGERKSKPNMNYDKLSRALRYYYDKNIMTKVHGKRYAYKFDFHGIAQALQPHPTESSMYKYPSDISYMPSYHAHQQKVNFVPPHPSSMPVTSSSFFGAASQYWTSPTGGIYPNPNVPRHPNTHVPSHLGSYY
How it was run: (§1)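 Human transcription factors carrying a GST fusion were produced in yeast, bound to glutathione beads, tagged with DNA barcodes and pooled together with a tag-only sample. Each pool was held with 200 nmole of a random double-stranded 16-mer DNA library in Tris/NaCl/DTT/glycerol buffer for 30 min at room temperature, then washed, crosslinked in 0.1% formaldehyde, proximity-ligated with BsaI/T4 ligase (1 h, 37 °C), PCR-amplified and sequenced on an Illumina NextSeq500. Binding signal is the read frequency of each hexamer for a given factor divided by its frequency in the tag-only sample.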

ELK1 = biological target: T2, ELK1 (Homo sapiens, UniProt P19419 1-428); conditions: protein: recombinant; tags: N-terminal GST; dsDNA, one strand shown
T2 sequence: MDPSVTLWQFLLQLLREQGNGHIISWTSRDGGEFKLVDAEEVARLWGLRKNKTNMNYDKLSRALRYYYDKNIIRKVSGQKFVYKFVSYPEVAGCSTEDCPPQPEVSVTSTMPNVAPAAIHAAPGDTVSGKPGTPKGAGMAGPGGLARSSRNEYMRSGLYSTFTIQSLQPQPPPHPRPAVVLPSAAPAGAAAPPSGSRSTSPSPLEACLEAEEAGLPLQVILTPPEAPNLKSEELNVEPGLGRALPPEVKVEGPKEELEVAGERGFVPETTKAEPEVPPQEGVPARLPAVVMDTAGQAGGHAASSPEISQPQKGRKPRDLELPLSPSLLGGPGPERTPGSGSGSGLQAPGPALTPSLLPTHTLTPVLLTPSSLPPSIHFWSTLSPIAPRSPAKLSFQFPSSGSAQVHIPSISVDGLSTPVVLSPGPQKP
How it was run: as §1

GABPA = biological target: T3, GABPA (Homo sapiens, UniProt Q06546 1-454); conditions: protein: recombinant; tags: N-terminal GST; dsDNA, one strand shown
T3 sequence: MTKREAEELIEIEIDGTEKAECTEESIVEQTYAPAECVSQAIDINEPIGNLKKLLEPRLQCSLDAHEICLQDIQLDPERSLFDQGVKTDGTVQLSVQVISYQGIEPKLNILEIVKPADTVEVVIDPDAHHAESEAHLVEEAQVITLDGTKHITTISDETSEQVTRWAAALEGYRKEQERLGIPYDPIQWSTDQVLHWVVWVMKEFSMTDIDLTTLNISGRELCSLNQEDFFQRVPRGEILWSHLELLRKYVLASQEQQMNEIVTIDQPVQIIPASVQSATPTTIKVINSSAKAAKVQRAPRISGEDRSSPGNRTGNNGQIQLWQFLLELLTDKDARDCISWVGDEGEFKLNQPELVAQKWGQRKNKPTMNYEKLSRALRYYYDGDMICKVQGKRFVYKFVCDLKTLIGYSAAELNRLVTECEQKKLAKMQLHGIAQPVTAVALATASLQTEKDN
How it was run: as §1

ERG = biological target: T4, ERG (Homo sapiens, UniProt P11308 1-479); conditions: protein: recombinant; tags: N-terminal GST; dsDNA, one strand shown
T4 sequence: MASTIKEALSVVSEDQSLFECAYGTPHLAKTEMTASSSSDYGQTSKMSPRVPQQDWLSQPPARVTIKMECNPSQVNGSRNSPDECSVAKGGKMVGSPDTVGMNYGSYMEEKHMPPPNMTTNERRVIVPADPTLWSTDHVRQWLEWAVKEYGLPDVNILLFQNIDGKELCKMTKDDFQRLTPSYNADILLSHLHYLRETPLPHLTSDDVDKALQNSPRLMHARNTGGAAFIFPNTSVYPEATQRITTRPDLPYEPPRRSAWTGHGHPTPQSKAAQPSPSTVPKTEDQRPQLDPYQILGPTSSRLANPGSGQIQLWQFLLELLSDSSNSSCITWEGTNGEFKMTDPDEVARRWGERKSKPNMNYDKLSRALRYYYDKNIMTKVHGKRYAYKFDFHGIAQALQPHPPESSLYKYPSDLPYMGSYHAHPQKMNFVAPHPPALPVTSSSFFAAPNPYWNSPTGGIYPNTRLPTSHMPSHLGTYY
How it was run: as §1

ELF1 = ELF1 (Homo sapiens, UniProt P32519 1-619); conditions: protein: recombinant; tags: N-terminal GST; dsDNA, one strand shown
How it was run: as §1

EHF = biological target: T5, EHF (Homo sapiens, UniProt Q9NZC4 1-300); conditions: protein: recombinant; tags: N-terminal GST; dsDNA, one strand shown
T5 sequence: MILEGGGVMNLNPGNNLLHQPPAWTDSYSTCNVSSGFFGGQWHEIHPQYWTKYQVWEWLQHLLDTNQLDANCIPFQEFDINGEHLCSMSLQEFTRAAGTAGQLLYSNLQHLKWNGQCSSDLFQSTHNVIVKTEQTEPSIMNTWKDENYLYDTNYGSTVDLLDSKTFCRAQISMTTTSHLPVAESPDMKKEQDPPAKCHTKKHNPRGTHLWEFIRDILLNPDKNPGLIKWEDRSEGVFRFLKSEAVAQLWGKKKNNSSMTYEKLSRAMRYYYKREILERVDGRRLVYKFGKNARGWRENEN
How it was run: as §1

SPI1 = SPI1 (Homo sapiens, UniProt P17947 1-270); conditions: protein: recombinant; tags: N-terminal GST; dsDNA, one strand shown
How it was run: as §1

SPIB = SPIB (Homo sapiens, UniProt Q01892 1-262); conditions: protein: recombinant; tags: N-terminal GST; dsDNA, one strand shown
How it was run: as §1

ELK3 = biological target: T6, ELK3 (Homo sapiens, UniProt P41970 1-407); conditions: protein: recombinant; tags: N-terminal GST; dsDNA, one strand shown
T6 sequence: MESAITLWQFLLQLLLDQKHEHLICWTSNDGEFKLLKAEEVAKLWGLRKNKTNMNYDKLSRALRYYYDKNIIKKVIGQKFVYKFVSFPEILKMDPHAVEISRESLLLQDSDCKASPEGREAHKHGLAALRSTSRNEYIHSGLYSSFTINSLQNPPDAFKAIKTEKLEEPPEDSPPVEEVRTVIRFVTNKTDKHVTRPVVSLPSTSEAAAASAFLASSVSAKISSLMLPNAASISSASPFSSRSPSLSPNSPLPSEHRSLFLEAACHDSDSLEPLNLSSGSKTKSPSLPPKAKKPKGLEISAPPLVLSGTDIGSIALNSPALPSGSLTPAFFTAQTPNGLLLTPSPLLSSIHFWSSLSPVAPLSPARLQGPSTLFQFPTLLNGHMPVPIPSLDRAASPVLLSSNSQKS
How it was run: as §1

FEV = biological target: T7, FEV (Homo sapiens, UniProt Q99581 1-238); conditions: protein: recombinant; tags: N-terminal GST; dsDNA, one strand shown
T7 sequence: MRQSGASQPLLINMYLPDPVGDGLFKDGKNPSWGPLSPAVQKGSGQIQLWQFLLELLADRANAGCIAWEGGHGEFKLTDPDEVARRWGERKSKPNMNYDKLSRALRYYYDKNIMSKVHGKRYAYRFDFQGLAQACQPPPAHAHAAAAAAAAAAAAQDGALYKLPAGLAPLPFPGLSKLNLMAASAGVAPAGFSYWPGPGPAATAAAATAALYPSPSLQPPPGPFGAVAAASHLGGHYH
How it was run: as §1

ETV5 = ETV5 (Homo sapiens, UniProt P41161 1-510); conditions: protein: recombinant; tags: N-terminal GST; dsDNA, one strand shown
How it was run: as §1

HSF1 = HSF1 (Homo sapiens, UniProt Q00613 1-529); conditions: protein: recombinant; tags: N-terminal GST; chain copies: 3; dsDNA, one strand shown
How it was run: as §1

SPIC = biological target: T8, SPIC (Homo sapiens, UniProt Q8N5J4 1-248); conditions: protein: recombinant; tags: N-terminal GST; dsDNA, one strand shown
T8 sequence: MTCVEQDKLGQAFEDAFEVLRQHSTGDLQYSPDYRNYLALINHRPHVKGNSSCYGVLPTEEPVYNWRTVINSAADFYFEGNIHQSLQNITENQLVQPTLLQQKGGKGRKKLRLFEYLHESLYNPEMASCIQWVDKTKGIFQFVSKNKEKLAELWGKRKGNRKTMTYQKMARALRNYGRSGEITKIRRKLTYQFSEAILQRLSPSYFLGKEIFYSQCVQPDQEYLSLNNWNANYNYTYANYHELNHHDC
How it was run: as §1

ELF4 = ELF4 (Homo sapiens, UniProt Q99607 1-663); conditions: protein: recombinant; tags: N-terminal GST; dsDNA, one strand shown
How it was run: as §1

ELK4 = biological target: T9, ELK4 (Homo sapiens, UniProt P28324-2 1-405); conditions: protein: recombinant; tags: N-terminal GST; dsDNA, one strand shown
T9 sequence: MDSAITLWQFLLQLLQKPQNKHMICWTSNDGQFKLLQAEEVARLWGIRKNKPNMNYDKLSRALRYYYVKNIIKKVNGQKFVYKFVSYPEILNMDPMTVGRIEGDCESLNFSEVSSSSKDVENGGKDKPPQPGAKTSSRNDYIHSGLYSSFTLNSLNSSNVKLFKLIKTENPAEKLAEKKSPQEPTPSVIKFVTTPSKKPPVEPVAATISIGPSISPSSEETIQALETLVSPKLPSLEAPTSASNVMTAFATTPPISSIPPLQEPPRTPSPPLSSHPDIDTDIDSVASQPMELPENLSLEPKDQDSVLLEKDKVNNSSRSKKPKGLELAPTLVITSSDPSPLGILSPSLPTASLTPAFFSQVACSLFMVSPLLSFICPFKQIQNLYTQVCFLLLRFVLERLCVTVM
How it was run: as §1

ETV2 = biological target: T10, ETV2 (Homo sapiens, UniProt O00321 1-342); conditions: protein: recombinant; tags: N-terminal GST; dsDNA, one strand shown
T10 sequence: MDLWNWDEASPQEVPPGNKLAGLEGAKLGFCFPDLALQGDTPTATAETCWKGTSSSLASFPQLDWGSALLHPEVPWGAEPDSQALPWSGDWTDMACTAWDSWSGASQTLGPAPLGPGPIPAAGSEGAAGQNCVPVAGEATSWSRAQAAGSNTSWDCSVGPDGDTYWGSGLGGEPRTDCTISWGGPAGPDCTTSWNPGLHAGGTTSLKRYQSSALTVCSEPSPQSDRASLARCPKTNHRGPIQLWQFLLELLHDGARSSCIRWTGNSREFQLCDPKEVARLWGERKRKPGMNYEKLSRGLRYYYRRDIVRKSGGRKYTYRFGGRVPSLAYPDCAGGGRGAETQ
How it was run: as §1

ELF3 = biological target: T11, ELF3 (Homo sapiens, UniProt P78545 1-371); conditions: protein: recombinant; tags: N-terminal GST; dsDNA, one strand shown
T11 sequence: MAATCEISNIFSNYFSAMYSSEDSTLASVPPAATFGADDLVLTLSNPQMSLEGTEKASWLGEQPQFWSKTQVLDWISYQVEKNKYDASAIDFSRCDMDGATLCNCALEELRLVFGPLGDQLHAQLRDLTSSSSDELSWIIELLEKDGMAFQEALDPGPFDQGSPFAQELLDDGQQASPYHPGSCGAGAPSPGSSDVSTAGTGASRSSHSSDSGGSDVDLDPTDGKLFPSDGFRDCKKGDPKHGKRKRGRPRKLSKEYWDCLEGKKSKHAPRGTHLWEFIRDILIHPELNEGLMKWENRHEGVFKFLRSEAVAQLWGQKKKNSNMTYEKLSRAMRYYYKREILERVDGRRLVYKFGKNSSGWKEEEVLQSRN
How it was run: as §1

CRX = CRX (Homo sapiens, UniProt O43186 1-299); conditions: protein: recombinant; tags: N-terminal GST; dsDNA, one strand shown
How it was run: as §1

ETV1 = ETV1 (Homo sapiens, UniProt P50549 1-477); conditions: protein: recombinant; tags: N-terminal GST; dsDNA, one strand shown
How it was run: as §1

Sequence of ETV5 (P41161 whole entry): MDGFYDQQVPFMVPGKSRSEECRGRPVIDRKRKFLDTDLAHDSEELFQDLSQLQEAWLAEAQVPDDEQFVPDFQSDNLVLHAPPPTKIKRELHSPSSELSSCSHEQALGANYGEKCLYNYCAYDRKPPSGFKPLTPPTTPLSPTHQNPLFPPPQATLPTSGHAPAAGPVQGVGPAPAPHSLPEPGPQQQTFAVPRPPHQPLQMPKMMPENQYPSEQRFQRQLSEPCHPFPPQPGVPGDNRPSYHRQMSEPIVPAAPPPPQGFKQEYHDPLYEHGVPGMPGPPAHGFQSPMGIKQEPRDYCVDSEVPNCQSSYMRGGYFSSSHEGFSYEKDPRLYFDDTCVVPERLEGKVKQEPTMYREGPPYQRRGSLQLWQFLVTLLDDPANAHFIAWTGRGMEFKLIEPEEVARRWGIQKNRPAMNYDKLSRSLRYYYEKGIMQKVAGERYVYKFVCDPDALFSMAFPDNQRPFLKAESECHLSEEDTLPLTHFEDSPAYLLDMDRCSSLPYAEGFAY
Sequence of HSF1 (Q00613 whole entry): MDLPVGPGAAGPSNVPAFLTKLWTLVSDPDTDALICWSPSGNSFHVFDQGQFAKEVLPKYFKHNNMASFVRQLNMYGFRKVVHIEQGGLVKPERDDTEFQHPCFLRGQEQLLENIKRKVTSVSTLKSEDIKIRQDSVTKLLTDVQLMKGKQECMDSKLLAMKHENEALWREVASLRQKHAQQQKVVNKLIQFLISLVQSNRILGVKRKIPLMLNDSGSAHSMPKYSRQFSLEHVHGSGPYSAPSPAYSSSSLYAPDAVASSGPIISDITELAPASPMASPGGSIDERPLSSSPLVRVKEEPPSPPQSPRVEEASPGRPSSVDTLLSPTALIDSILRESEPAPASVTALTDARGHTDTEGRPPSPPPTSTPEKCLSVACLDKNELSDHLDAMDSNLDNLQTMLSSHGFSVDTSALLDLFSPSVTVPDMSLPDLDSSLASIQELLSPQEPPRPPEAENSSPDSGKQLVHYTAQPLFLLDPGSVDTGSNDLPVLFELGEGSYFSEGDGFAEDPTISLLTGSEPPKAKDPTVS
Sequence of CRX (O43186 whole entry): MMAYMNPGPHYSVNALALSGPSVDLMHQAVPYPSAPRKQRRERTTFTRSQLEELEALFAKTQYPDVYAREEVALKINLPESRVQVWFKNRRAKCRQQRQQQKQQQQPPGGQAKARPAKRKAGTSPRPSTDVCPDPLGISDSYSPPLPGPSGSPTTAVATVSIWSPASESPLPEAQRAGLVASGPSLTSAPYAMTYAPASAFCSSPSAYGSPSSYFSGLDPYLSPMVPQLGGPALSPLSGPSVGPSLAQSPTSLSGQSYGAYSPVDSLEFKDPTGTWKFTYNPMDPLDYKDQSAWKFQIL
Sequence of ELF1 (P32519 whole entry): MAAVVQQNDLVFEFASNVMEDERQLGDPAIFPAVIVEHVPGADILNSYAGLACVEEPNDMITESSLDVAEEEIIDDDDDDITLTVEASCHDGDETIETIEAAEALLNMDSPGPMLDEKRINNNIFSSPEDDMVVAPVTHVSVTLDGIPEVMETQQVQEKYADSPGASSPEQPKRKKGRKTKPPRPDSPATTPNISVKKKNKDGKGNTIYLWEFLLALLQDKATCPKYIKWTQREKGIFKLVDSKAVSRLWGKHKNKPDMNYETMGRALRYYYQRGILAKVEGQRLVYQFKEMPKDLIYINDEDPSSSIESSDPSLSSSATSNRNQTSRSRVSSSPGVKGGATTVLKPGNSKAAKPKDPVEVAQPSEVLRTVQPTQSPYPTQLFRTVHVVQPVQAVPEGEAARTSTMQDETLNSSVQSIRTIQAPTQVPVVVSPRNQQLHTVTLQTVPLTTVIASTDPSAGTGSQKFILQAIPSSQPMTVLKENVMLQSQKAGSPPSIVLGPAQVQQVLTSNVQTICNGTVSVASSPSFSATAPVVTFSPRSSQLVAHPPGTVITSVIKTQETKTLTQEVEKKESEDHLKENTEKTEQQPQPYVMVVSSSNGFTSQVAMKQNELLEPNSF
Sequence of SPIB (Q01892 whole entry): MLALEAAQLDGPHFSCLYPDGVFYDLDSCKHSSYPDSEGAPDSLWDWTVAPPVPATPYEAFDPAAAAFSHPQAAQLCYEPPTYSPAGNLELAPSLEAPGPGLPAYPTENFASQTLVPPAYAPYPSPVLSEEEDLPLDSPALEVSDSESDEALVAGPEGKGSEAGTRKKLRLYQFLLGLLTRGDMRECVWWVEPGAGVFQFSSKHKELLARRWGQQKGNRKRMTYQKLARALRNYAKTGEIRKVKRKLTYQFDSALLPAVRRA
Sequence of ETV1 (P50549 whole entry): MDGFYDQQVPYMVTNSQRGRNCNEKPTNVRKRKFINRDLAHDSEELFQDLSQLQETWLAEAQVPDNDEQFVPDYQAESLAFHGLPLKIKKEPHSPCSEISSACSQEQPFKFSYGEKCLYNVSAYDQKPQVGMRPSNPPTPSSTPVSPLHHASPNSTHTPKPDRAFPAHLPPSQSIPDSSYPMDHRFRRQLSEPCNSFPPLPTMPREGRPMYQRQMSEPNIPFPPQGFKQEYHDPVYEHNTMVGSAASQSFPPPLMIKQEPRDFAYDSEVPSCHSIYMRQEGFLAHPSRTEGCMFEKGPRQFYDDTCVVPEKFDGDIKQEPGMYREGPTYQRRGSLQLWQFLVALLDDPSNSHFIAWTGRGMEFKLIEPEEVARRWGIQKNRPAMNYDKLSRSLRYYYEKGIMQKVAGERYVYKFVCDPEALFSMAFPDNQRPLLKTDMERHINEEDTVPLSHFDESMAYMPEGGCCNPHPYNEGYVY
Sequence of ELF4 (Q99607 whole entry): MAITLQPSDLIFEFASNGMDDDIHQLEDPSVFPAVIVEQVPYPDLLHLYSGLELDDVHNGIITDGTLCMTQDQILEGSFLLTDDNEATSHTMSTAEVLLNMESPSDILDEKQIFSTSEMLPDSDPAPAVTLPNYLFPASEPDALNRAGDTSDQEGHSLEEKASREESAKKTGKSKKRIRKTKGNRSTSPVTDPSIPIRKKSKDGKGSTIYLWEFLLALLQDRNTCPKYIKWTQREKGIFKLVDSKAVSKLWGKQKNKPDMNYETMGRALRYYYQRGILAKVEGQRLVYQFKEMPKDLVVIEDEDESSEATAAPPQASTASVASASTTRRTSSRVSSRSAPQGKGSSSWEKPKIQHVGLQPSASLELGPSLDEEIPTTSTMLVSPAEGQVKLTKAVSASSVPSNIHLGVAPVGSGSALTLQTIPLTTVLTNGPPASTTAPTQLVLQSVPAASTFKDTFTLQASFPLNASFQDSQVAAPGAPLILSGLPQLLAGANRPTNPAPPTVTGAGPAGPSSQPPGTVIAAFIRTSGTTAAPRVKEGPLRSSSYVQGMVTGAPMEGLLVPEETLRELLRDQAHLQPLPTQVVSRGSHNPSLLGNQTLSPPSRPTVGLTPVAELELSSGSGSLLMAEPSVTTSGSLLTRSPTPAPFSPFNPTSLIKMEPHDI

ATGAAT
binding signal (FLI1): 1.16 fold enrichment (6-mer frequency, TF over GST control)
binding signal (ELK1): 1.16 fold enrichment (6-mer frequency, TF over GST control)
binding signal (GABPA): 1.2 fold enrichment (6-mer frequency, TF over GST control)
binding signal (ERG): 1.11 fold enrichment (6-mer frequency, TF over GST control)
binding signal (ELF1): 1.07 fold enrichment (6-mer frequency, TF over GST control)
binding signal (EHF): 1.14 fold enrichment (6-mer frequency, TF over GST control)
binding signal (SPI1): 1.15 fold enrichment (6-mer frequency, TF over GST control)
binding signal (SPIB): 1.23 fold enrichment (6-mer frequency, TF over GST control)
binding signal (ELK3): 1.12 fold enrichment (6-mer frequency, TF over GST control)
binding signal (FEV): 1.07 fold enrichment (6-mer frequency, TF over GST control)
binding signal (ETV5): 1.1 fold enrichment (6-mer frequency, TF over GST control)
binding signal (HSF1): 1.19 fold enrichment (6-mer frequency, TF over GST control)
binding signal (SPIC): 1.31 fold enrichment (6-mer frequency, TF over GST control)
binding signal (ELF4): 1.14 fold enrichment (6-mer frequency, TF over GST control)
binding signal (ELK4): 1.13 fold enrichment (6-mer frequency, TF over GST control)
binding signal (ETV2): 1.04 fold enrichment (6-mer frequency, TF over GST control)
binding signal (ELF3): 1.08 fold enrichment (6-mer frequency, TF over GST control)
binding signal (CRX): 1.2 fold enrichment (6-mer frequency, TF over GST control)
binding signal (ETV1): 1.16 fold enrichment (6-mer frequency, TF over GST control)

Reference: PMC7862700, “An all-to-all approach to the identification of sequence-specific readers for epigenetic DNA modifications on cytosine”
